A selection: hits, their analogues and other compounds. The true share with any hit is near 3.5%.
FBW7 activator: activators of human E3 ligase FBW7 | Q969H0 | AlphaScreen FBW7–phospho-cyclin E peptide binding, activator screen | normalized activity (activation), % at 26.1 µM | 0.13% of 650,000 active | AID 1259310; in the data active means normalized activity above about 1.9%;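 further: purified mutant Fbw7 with reduced substrate affinity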
TEAD-YAP inh: TEAD-YAP interaction inhibition. HEK-TIYL cells, TEAD-Gal4/YAP UAS-luciferase luminescence. 1.4% of 640,000 active. inhibition, % at 9.12 µM. AID 1259422; in the data active means inhibition above about 32%;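 further: 0% = median of test compound wells and 100% = reference inhibitor wells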
MITF inh: blocks human microphthalmia-associated transcription factor. O75030. AlphaScreen MITF homodimerization, bead proximity signal. inhibition, % at 2.6 µM. 0.91% of 650,000 active. AID 1259374; in the data active means inhibition above about 50%;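 further: 0% = vehicle wells with protein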
Target sequence (O75030 whole entry, looked up): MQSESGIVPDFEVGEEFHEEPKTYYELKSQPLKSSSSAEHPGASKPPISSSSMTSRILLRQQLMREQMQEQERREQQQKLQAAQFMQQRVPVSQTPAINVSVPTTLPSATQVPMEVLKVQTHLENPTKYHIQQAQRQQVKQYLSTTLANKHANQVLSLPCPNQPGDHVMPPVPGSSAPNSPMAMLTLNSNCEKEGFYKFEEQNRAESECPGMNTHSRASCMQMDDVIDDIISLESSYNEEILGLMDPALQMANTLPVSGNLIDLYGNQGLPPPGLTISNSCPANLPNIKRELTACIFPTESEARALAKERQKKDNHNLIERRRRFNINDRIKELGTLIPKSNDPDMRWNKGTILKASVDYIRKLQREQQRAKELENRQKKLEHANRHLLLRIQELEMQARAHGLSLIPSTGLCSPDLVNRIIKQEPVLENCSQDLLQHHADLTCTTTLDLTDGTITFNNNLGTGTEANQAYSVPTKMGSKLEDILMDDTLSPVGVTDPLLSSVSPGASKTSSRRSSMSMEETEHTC
GPR151 activ: activators of human GPR151 | Q8TDV0 | PathHunter beta-arrestin GPR151 cells, luminescence | activation, % at 11.2 µM | 1% of 650,000 active | AID 1508602; in the data active means activation above about 4.9%;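 further: 0% = median of compound wells and 100% = cells with positive control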
Numbers without * were called inactive.

SMILES | FBW7 activator | TEAD-YAP inh | MITF inh | GPR151 activ
N#C/C(=C\c1ccco1)C(=O)Nc1ccc(F)cc1 | 0 | -65 | 0 | -1
COc1ccc(-c2c3cc(O)c(=O)cc-3oc3cc(O)c(O)cc23)cc1C | -1 | 0 | 109* | -2
O=C1C(Cl)=C(Nc2ccccc2O)C(=O)N1c1ccccc1 | 0 | -28 | 9 | 0
COc1ccc(NC(=O)C(=O)N/N=C/c2ccc(O)c(OC)c2)cc1 | 25* | 14 | -65 | 0
CC(=O)N1CCc2cc(C(=O)CN3CCN(c4ccc(Cl)cc4)CC3)ccc21 | 0 | 44* | -2 | 1
Oc1ccccc1/C=N\Nc1nc2ccccc2[nH]1 | -1 | -28 | 16 | 0
O=C(NCCCn1ccnc1)c1ccc(C#Cc2ccccc2)o1 | 0 | 35* | 4 | 2
Cc1ccc2oc(Cc3ccccc3)nc2c1 | 0 | 47* | 20 | -2
c1cc(-c2cnc3ccc(NCc4ccc5c(c4)OCO5)nn23)ccn1 | 0 | 47* | 9 | 0
O=C(CCCc1nc(-c2ccc(Cl)cc2)no1)NC1CCCC1 | 0 | 34* | -11 | 1
CC(=O)N(C1=C(N2CCOCC2)C(=O)c2ccccc2C1=O)c1cc(C)cc(C)c1 | 0 | 39* | 36 | 1
O=C(Nc1ccc2c(c1)C(=O)Nc1cc(Cl)ccc1O2)c1ccc(F)c(F)c1 | 0 | -13 | 0 | 0
COc1ccc(C2CC(=O)C3=C(C2)NC(C)=C(C(=O)OC2CCCCC2)C3c2cccc(C)c2)cc1OC (stereo not drawn) | 0 | 46* | 7 | 0
O=C(Nc1ccc(F)cc1F)c1cc(-c2ccccc2F)no1 | 0 | -10 | -4 | -1
CC(C)(C)NS(=O)(=O)c1ccc(Cc2ccc(S(=O)(=O)NC(C)(C)C)cc2)cc1 | 0 | 37* | -4 | -1
CCc1ccc2oc(-c3ccc(NC(=O)c4ccc5c(c4)OCCO5)cc3)nc2c1 | 1 | 39* | -3 | 0
COc1ccc(N=Nc2sc3nc4c(c(=O)n(C)c(=O)n4C)n3c2O)cc1 | 0 | 4 | 19 | -1
Cc1cc(NCc2cccnc2)nc(N2CCCC2CO)n1 (stereo not drawn) | 0 | 2 | -23 | -1
C=CCc1cc(OC)ccc1OCCNCCN | 0 | 6 | 24 | 1
CCNC(=O)CN(c1ccc(C)c(C)c1)S(=O)(=O)c1ccccc1 | 0 | 4 | 0 | 2
Oc1ccc(/C=N/Nc2nn[nH]n2)cc1O | -1 | -5 | 52* | 2
O=C(Nc1ccc(Cl)cc1C(F)(F)F)c1cc2n(n1)C(C(F)(F)F)CC(c1ccc(Cl)cc1)N2 (stereo not drawn) | 0 | 7 | -17 | 0
CCC(C)NC(=O)Cn1ncc2c3ccccc3n(Cc3ccccc3)c2c1=O (stereo not drawn) | 0 | -1 | -4 | 0
COCCNC(=O)c1ccc2cncc(-c3cc4ccccc4o3)c2n1 | 0 | 60* | 5 | 0
CN(C)c1ccc(/C=N/Nc2cn[nH]c(=O)n2)cc1 | -1 | 81* | 13 | -6
SMILES | FBW7 activator | TEAD-YAP inh | MITF inh | GPR151 activ
Cc1ncoc1C(=O)N1CCC(Oc2ccc(C(=O)NCCc3ccccc3)cc2)CC1 | 0 | 50* | -2 | 0
Cc1ncn(-c2ccc(Nc3ncc4cccc(-c5ccncc5)c4n3)cc2)n1 | 1 | 45* | 4 | 2
CCn1nc(-c2ccc(OC)cc2)nc2c(=O)n(C)c(=O)nc1-2 | 0 | 96* | 7 | -9
O=C(CCl)NC(Cc1ccccc1)c1ccccc1 (stereo not drawn) | 0 | 58* | 11 | 0
O=C(N/N=C/c1ccc(O)cc1O)c1ccc(CN2C(=O)c3cccc4cccc2c34)cc1 | -1 | 33* | 21 | 3
O=c1cc2oc3cc(O)c(O)cc3c(-c3cccc(Cl)c3Cl)c-2cc1O | 0 | 11 | 102* | -1
Cc1ccc(CN2C(=O)CSc3ccc(C(=O)NCc4ccc(F)cc4)cc32)cc1 | 0 | 2 | 5 | 0
CCOC(=O)N1CCN(S(=O)(=O)c2ccc(C(=O)Nc3ccc(F)cc3)cc2)CC1 | 0 | 41* | 4 | 0
Cc1ccccc1C(=O)Nc1noc2ccccc12 | 0 | 43* | -2 | -12
COc1ccc(CCNC(=O)CSc2ccc3nnc(-c4ccccc4)n3n2)cc1OC | 2.7* | 18 | 14 | 3
COc1ccccc1-n1c(=O)[nH]c2c(C(N)=O)nc(-c3cccc(O)c3)nc21 | 0 | 34* | 18 | -2
Cc1c(N=C2C(=O)N(CC(=O)O)c3ccccc32)c(=O)n(-c2ccccc2)n1C | 2.3* | 8 | 5 | -1
CC(CCc1ccccc1)NC(=O)COc1ccc(C#N)cc1 (stereo not drawn) | 0 | -2 | 8 | 0
COc1cc(C(=O)N2N=C(C)CC2(O)C(F)(F)F)cc(OC)c1OC (stereo not drawn) | 0 | 60* | -3 | 1
COC(=O)CSCC(=O)Nc1nc2ccccc2s1 | 0 | -5 | -5 | -4
Cc1ccc(-n2cc(/C=C3/C(=O)NC(=O)N(Cc4ccco4)C3=O)cn2)cc1 | -1 | -17 | 73* | 1
CC(C)[C@@H](CO)Nc1ccc2ncc(-c3cccc(N(C)C)c3)n2n1 | 0 | 4 | 11 | 0
CCc1ccc(NC(=O)CSc2nc3c(sc(=S)n3-c3ccc(Cl)c(C)c3)c(=O)n2-c2ccc(OC)cc2)cc1 | 0 | 2 | 2 | 0
O=C(CCl)NCCOc1ccc(Cl)cc1Cl | 0 | 41* | 9 | -1
CCc1cc(N2CCCC2)n2nc3nc(C)cc(C)c3c2n1 | 1 | 3 | -1 | 0
COc1cccc(C2=CC(c3ccccc3C)n3nnnc3N2)c1 (stereo not drawn) | 0 | 44* | -6 | -1
CCOc1ccc(C(=O)Nc2nc3ccccc3s2)cc1 | 0 | 57* | -3 | -7
Cc1cc(OCCCN2CCNCC2)cc(C(C)C)c1 | 0 | -4 | 38 | -1
CCNC(=O)C(=O)N/N=C/c1cc([N+](=O)[O-])ccc1O | -1 | 5 | 74* | 1
CCOC(=O)NC(=O)/C(C#N)=C/c1ccc(OC)cc1 | 0 | 2 | 14 | -1
SMILES | FBW7 activator | TEAD-YAP inh | MITF inh | GPR151 activ
CN(CCCNC(=O)CN1C(=O)CCSc2ccccc21)Cc1ccccc1 | 0 | 8 | 11 | -1
COc1ccc(OC)c(C2CC(=O)c3c([nH]c(C(=O)OCCSC)c3C)C2)c1 (stereo not drawn) | 0 | 26 | 0 | 0
O=c1cnnc(N/N=C/c2c(O)ccc3ccccc23)[nH]1 | 0 | 88* | 117* | -2
COc1ccc(OCC(O)CSc2ncnc3sc(C)c(C)c23)cc1 (stereo not drawn) | 0 | -5 | 4 | 1
CCOc1cccc(/C=C2\NC(=S)N(C)C2=O)c1O | 2.4* | -33 | -13 | -2
COc1ccc(C(=O)Nn2c(SCC(=O)N3CCN(c4ccccc4)CC3)nc3ccccc3c2=O)cc1 | 0 | 77* | -5 | 1
Cc1ccc(NC(=O)c2ccc(N3C(=O)C4C5C=CC(C5)C4C3=O)cc2)cc1[N+](=O)[O-] (stereo not drawn) | 0 | 8 | -12 | 0
Cc1cnccc1NC(=O)c1cccs1 | 0 | 3 | -16 | 0
O=c1[nH]c(=O)n(-c2ccccc2)c(O)c1C=Nc1ccc(N2CCOCC2)cc1 | 0 | -4 | 21 | -1
Cc1nn2c(N)c(-c3ccccc3)cnc2c1-c1ccc(Cl)cc1 | 0 | 33* | -4 | 1
c1ccc2c(OCCCN3CCNCC3)cccc2c1 | 0 | 5 | 38 | 0
